Activity calls are given as the source filed them.
Experiments:
[1] = optical density shifts of acrAB sulA E. coli – strain DRC41, OD650, 48 h, E. coli filamentation inducer project, primary screen (AID 1152); conditions: higher = more signal, called active from +8 up or from −8 down;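 also: E. coli MC1000 strain DRC41 lacking acrAB efflux pump and sulA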
[2] = probe aLefty1 binding on compound microarray – biochemical, small-molecule microarray, 635/667 nm fluorescence, primary screen (AID 1153); conditions: higher = more signal;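 also: score merges spot fluorescence with signal-to-noise ratio from the scanned slide images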
[3] = plasmodial surface anion channel blockers, osmotic lysis – cell-based, P. falciparum Indochina, OD700, 1 h, primary screen (AID 1154); conditions: P. falciparum Indochina infected RBC osmotic lysis, higher = more signal, called active from +8 up or from −8 down
[4] = plasmodial surface anion channel blockers, osmotic lysis – cell-based, P. falciparum Indochina, OD700, 2 h, primary screen (AID 1155);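 also: lysis reports solute entry through the parasite surface anion channel PSAC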; conditions: P. falciparum Indochina infected erythrocytes, higher = more signal, called active from +8 up or from −8 down
[5] = changes in parasitized red cell lysis, either direction – P. falciparum Indochina, OD700, 3 h, PSAC antagonist project, primary screen (AID 1156); conditions: P. falciparum-infected erythrocytes, osmotic lysis, higher = more signal, called active from +8 up or from −8 down
[6] = plasmodial surface anion channel blockers, osmotic lysis – cell-based, P. falciparum Indochina, OD700, 18 h, primary screen (AID 1157); conditions: P. falciparum Indochina infected erythrocytes, osmotic lysis OD700, 18 h; higher = more signal, called active from +8 up or from −8 down
[7] = S6 kinase pathway phospho-S6 level changes – cell-based, A549, cytoblot, luminescence, serum-stimulated, primary screen (AID 1158); conditions: 5 h, higher = more signal;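 also: serum-stimulated A549 lung adenocarcinoma cells; signal is phosphorylated S6 detected by cytoblot immunostaining with HRP secondary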
[8] = target: NADPH oxidase 2 (Homo sapiens) (UniProt P04839); test: compounds shifting NOX2 Amplex Red fluorescence – cell-based, HEK293-NOX2, PMA-stimulated, NOX inhibitor project, primary screen (AID 1159); conditions: 45 min, higher = more signal, called active from +8 up or from −8 down; also: test concentration not given here
[9] = target: NADPH oxidase 4 (Homo sapiens) (UniProt Q9NPH5); test: compounds shifting NOX4 Amplex Red fluorescence – cell-based, HEK293-NOX4, tetracycline-induced, NOX inhibitor project, primary screen (AID 1160); conditions: HEK293-NOX4, Amplex Red H2O2 fluorescence, 45 min; higher = more signal, called active from +8 up or from −8 down
[10] = target: NADPH oxidase 5 (Homo sapiens) (UniProt Q96PH1); test: compounds shifting NOX5 Amplex Red fluorescence – cell-based, HEK293-NOX5, NOX inhibitor project, primary screen (AID 1161); conditions: HEK293-NOX5, ionomycin, 45 min, higher = more signal
[11] = compound effects on lung adenocarcinoma cell viability – A549, calcein-AM fluorescence, 48 h, basal, profiling panel (AID 1162); conditions: higher = more signal; also: test concentration not given here
[12] = compound effects on differentiated 3T3-L1 adipocyte viability – cell-based, 3T3-L1 adipocytes, calcein-AM fluorescence, 48 h, basal, profiling panel (AID 1163); conditions: 3T3-L1 adipocytes viability, higher = more signal; also: test concentration not given here
[13] = compound effects on hepatocellular carcinoma cell viability – HepG2, calcein-AM fluorescence, 48 h, basal, profiling panel (AID 1164); conditions: higher = more signal; also: test concentration not given here
[14] = compound effects on multiple myeloma cell viability – MM1S, calcein-AM fluorescence, 48 h, basal, profiling panel (AID 1165); conditions: higher = more signal; also: test concentration not given here
[15] = calcein-AM signal in unstimulated myeloma cells – cell-based, calcein-AM fluorescence, 48 h, PK04 Diversity Set, profiling panel (AID 1166); conditions: RPMI8226 myeloma viability, higher = more signal;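 also: cells grown under basal conditions without added stimulus; test concentration not given here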
[16] = JC-1 mitochondrial signal, unstimulated HepG2 cells – cell-based, JC-1 fluorescence, 24 h, 100 nL compound, profiling panel (AID 1167); conditions: HepG2 mitochondrial potential, higher = more signal; also: test concentration not given here
[17] = JC-1 mitochondrial signal, unstimulated adipocytes – cell-based, JC-1 fluorescence, 3T3-L1 adipocytes, 24 h, 100 nL compound, profiling panel (AID 1168); conditions: JC-1 mitochondrial fluorescence, higher = more signal, called active from +8 up or from −8 down; also: test concentration not given here
[18] = JC-1 mitochondrial signal, unstimulated myeloma cells – cell-based, JC-1 fluorescence, RPMI8226, 24 h, 100 nL compound, profiling panel (AID 1169); conditions: JC-1 mitochondrial potential fluorescence, higher = more signal; also: test concentration not given here
[19] = JC-1 mitochondrial signal, unstimulated MM1S myeloma – cell-based, JC-1 fluorescence, 24 h, 100 nL compound, profiling panel (AID 1170); conditions: MM1S mitochondrial potential, higher = more signal; also: test concentration not given here
[20] = resazurin metabolic signal in A549 cells – cell-based, resazurin fluorescence, 24 h, PK04 Diversity Set, profiling panel (AID 1171); conditions: A549 viability, higher = more signal, called active from +8 up or from −8 down; also: test concentration not given here

Chain of NADPH oxidase 4 (Homo sapiens) (Q9NPH5 whole entry, looked up): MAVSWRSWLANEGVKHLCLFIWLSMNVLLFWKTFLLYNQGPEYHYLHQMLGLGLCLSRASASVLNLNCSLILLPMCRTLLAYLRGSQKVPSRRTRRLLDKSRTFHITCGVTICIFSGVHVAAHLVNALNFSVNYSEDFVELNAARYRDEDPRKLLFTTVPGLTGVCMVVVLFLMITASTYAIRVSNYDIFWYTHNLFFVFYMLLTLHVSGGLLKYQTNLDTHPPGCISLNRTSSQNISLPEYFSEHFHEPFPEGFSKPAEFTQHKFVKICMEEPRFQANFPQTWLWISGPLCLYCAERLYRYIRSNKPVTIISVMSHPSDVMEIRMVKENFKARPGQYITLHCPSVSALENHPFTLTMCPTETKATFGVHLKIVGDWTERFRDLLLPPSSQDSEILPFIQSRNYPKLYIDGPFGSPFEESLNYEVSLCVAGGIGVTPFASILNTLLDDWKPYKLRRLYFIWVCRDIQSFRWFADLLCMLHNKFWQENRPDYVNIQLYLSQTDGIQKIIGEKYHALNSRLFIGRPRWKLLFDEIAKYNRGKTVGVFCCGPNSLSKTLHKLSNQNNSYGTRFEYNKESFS
Chain of NADPH oxidase 2 (Homo sapiens) (P04839 whole entry, looked up): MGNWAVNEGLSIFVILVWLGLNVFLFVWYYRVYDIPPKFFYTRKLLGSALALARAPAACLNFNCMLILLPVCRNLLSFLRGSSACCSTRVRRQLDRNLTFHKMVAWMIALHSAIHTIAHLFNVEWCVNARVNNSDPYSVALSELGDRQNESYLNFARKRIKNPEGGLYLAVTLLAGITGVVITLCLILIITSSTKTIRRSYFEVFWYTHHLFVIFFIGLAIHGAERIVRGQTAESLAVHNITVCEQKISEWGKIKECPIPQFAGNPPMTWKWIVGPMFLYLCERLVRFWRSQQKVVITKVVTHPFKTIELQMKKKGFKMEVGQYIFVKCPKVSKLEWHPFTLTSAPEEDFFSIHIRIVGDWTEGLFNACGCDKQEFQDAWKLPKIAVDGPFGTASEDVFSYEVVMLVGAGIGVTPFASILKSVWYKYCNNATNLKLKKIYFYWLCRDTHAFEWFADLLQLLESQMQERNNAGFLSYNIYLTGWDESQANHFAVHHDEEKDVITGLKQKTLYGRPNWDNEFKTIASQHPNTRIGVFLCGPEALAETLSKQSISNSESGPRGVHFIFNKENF
Chain of NADPH oxidase 5 (Homo sapiens) (Q96PH1 whole entry, looked up): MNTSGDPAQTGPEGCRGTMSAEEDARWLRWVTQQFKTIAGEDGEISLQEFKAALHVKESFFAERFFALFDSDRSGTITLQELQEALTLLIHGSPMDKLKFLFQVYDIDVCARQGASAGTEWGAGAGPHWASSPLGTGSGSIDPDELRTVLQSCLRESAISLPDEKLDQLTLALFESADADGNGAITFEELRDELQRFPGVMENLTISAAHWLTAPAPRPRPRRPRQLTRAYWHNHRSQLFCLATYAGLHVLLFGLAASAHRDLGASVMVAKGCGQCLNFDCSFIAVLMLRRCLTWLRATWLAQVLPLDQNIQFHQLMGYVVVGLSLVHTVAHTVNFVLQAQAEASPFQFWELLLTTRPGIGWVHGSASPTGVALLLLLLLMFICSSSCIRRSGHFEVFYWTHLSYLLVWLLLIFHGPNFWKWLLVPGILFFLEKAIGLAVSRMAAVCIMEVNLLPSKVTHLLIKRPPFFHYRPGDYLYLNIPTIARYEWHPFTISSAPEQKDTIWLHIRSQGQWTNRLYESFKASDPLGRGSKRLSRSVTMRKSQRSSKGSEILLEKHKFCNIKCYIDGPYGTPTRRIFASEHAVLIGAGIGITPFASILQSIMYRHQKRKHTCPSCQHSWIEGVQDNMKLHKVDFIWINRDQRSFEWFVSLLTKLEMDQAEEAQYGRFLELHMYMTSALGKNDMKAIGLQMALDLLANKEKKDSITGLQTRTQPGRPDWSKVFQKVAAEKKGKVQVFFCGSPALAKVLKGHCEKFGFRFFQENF

| SMILES | z-score [1] | composite z-score [2] | z-score [3] | z-score [4] | z-score [5] | z-score [6] | z-score [7] | z-score [8] | z-score [9] | z-score [10] | z-score [11] | z-score [12] | z-score [13] | z-score [14] | z-score [15] | z-score [16] | z-score [17] | z-score [18] | z-score [19] | z-score [20] |
| --- | --- | --- | --- | --- | --- | --- | --- | --- | --- | --- | --- | --- | --- | --- | --- | --- | --- | --- | --- | --- |
| COCCOC(=O)N1C(=O)[C@@]2(c3cc(C#CCC(C(=O)OC)C(=O)OC)ccc31)[C@H](c1ccc(OCCO)cc1)N1[C@H](c3ccccc3)[C@H](c3ccccc3)OC(=O)[C@H]1[C@@H]2C(=O)N1CCCCCCC1 | 0.759 (inactive) | 2.81 | 3.66 (inactive) | 1.98 (inactive) | 1.04 (inactive) | 0.901 (inactive) | -0.0522 | 2.05 (inactive) | 0.397 (inactive) | 2.28 | 0.52 | 0.586 | 0.496 | -0.169 | -0.602 | 0.119 | -2.24 (inactive) | -0.635 | -1.15 | 0.78 (inactive) |
| CN(C)CCCCNC(=O)[C@H]1C[C@H]2C(=O)N[C@@H](Cc3ccccc3)C(=O)N2[C@H]1c1cccc(OCCO)c1 | 2.11 (inactive) | 0.0751 | 2.68 (inactive) | -0.546 (inactive) | -0.282 (inactive) | -1.43 (inactive) | 0.331 | 0.693 (inactive) | 0.863 (inactive) | 1.43 | -0.411 | -0.0901 | 0.219 | 0.642 | 0.826 | 0.17 | -0.259 (inactive) | 0.264 | -0.396 | 1.12 (inactive) |
| COC(=O)[C@H](Cc1ccc(O)cc1)N1CC2=CCCC=C[C@@H]2[C@H]1[C@H](O)Cc1ccccc1 | 1.42 (inactive) | -0.149 | 3.23 (inactive) | -1.53 (inactive) | -0.241 (inactive) | -2.05 (inactive) | 0.814 | 0.63 (inactive) | -3.8 (inactive) | -2.8 | 0.852 | 0.308 | -0.231 | -3.12 | -0.833 | -1.68 | -0.501 (inactive) | -0.521 | -1.58 | 0.481 (inactive) |
| CC=CC(O)C1C=CC2C(=O)N(C)C(=O)C2N1NC(=O)OC(C)(C)C (stereo not given) | -1.06 (inactive) | 0.277 | -0.597 (inactive) | 0.43 (inactive) | -0.0501 (inactive) | 0.556 (inactive) | -1.42 | -0.798 (inactive) | -1.37 (inactive) | -1.22 | -0.73 | -0.604 | -0.39 | -0.354 | -0.303 | -1.55 | -0.238 (inactive) | 0.397 | 0.163 | -0.383 (inactive) |
| COc1ccc(NC(=O)O[C@H]2[C@H](OC(=O)Nc3ccc4c(c3)OCO4)[C@H](OC(=O)Nc3ccc4c(c3)OCO4)[C@@H](OC)O[C@@H]2CO)cc1 | -0.723 (inactive) | 0.114 | 13.7 (active) | 1.26 (inactive) | 0.99 (inactive) | 0.597 (inactive) | -0.0897 | -1.54 (inactive) | -0.399 (inactive) | -1.64 | -0.798 | 0.568 | -0.54 | -0.714 | -0.983 | -0.0127 | -0.213 (inactive) | -0.685 | -1.19 | -0.339 (inactive) |
| CCCC=C(CCC)[C@@H](NC(=O)c1ccccc1)c1ccc(C(=O)OC)cc1 | 0.119 (inactive) | 1.29 | -0.072 (inactive) | 0.502 (inactive) | -0.0759 (inactive) | -0.289 (inactive) | 3.85 | -3.83 (inactive) | -3.23 (inactive) | -1.45 | -0.185 | 0.921 | -0.535 | -0.355 | -1.08 | -1.59 | 0.131 (inactive) | -0.515 | -1.12 | 0.18 (inactive) |
| COc1ccc([Si](C)(C)[C@H]2[C@H](CCO)O[C@@]3(C(=O)N(Cc4ccccc4)c4ccc(N(C=O)c5ccccc5)cc43)[C@@H]2C)cc1 | 0.352 (inactive) | 0.0927 | 5.68 (inactive) | 2.52 (inactive) | 1.12 (inactive) | 1.28 (inactive) | 0.456 | -0.98 (inactive) | 0.184 (inactive) | 1.23 | -0.108 | 0.288 | -3.3 | -0.622 | -2.82 | 0.553 | -0.00912 (inactive) | -0.914 | -1.27 | -1.25 (inactive) |
| CCCCNC(=O)c1ccc(C#C[Si](C)(C)C)c(OC(C)=O)c1 | 0.151 (inactive) | -0.0032 | 12.3 (active) | 1.64 (inactive) | 1.67 (inactive) | 0.672 (inactive) | 0.726 | 1.8 (inactive) | 0.194 (inactive) | 0.0648 | -0.507 | 0.477 | -0.484 | 0.131 | -1.13 | -1.12 | -0.538 (inactive) | -0.215 | -0.601 | -0.389 (inactive) |
